# Data reported in PubChem BioAssay (NCI).
# Compounds without any hit were thinned out: in the full panel of roughly 83,000, 20% have a hit.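 Step 1: grow cells in 96-well plates. Step 2: add test compound at a single concentration. Step 3: incubate 48 h. Step 4: record percent growth.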 The source made the active and inactive calls.
# Tested on: HCC-2998 colon
# Assay: NCI-60 one-dose screen, 48 h (100 = growth as untreated, 0 = no growth, -100 = all killed)
# Settings: 10 µM unless noted
# Method: Growth inhibition of the HCC-2998 human tumor cell line is measured as a screen for anti-cancer activity. Cells are grown in 96 well plates and exposed to the test compound for 48 hours. Compounds are tested at a single concentration, which is 10^-5 M for most compounds. The reported endpoint is percent growth (GI% or GIPRCNT), where numbers from 0 - 100% represent growth inhibition, and numbers from -100% - 0 represent cell death. For example, a value of 40 represents 60% growth inhibition. A value of 0 means no net growth occurred over the course of the experiment. A value of -40 indicates 40% of cells at the beginning of the experiment died by the end of the experiment. A value of -100 means all cells are dead at the end of the experiment.
# NCI-60 Human Tumor Cell Lines Screen was performed using the standard one-dose NCI protocol, which is described in more detail at https://dtp.cancer.gov/discovery_development/nci-60/default.htm.
# Compounds with GIPRCNT values below 10 were considered active. Activity score was based on GIPRCNT using the following formula: […]
# Score is 0 for GIPRCNT values of 100 or above, 50 for GIPRCNT values of 0, and 100 for GIPRCNT values of -100.
row,Compound,growth
1,O=C1Nc2ccccc2/C1=C/C(=N/c1nnc(-c2ccccc2)s1)c1ccccc1,104% (inactive)
2,CCCCCC(=O)Oc1ccc(/C(=C(\C)c2ccccc2)c2ccc(OCCN(CC)CC)cc2)cc1,88.1% (inactive)
3,COc1ccccc1/C=C(/C(=O)c1ccccc1)c1ccccc1,107% (inactive)
4,CNCCCn1c2c(c3ccc([N+](=O)[O-])cc3c1=O)C(=O)c1cc(OC)cnc1-2,11.1% (inactive)
5,O=C(CN1CCN(c2cc3c(cc2F)c(=O)c(C(=O)O)cn3C2CC2)CC1)Nc1cc(=O)[nH]c(=O)[nH]1,98.1% (inactive)
6,CCN(CC)c1ccc(/C=C/C2=[N+](C)c3ccccc3C2(C)C)cc1,24.1% (inactive)
7,COCCOc1ccc(-c2nc3ccc(-c4nc5ccc(N6CCN(C)CC6)cc5[nH]4)cc3[nH]2)cc1,-52.7% (active)
8,CSc1nc(NCCO)c(C#N)c(-c2cccc(N)c2)n1,109% (inactive)
9,Cc1cc(Cl)ccc1Nc1nc(C(F)(F)F)ccc1C(=O)N/N=C/c1ccc(F)cc1,12.4% (inactive)
10,CC/C(=C(\c1ccc(O)cc1)c1ccc(OCCN(C)CCN(C)C(=O)CCCCC(=O)c2c(C)[nH]c(/C=C3\N=C(c4ccc[nH]4)C=C3OC)c2C)cc1)c1ccccc1,97% (inactive)
11,COc1ccc2nc3cc(Cl)ccc3c(N3CCN(c4nccc(Nc5ccccc5)n4)CC3)c2c1,87.6% (inactive)
12,CNCc1cccc2c1OCCOCCOCCN(C)S(=O)(=O)c1ccc(cc1)-c1cnc(N)c(n1)C(=O)N2,75.5% (inactive)
13,CN1CCCCC1CCN1c2ccccc2Sc2ccc(Cl)cc21 (stereo not given),61.1% (inactive)
14,C#Cc1nc2ccccc2c(=O)[nH]1,-41.1% (active)
15,O=C1c2cccnc2C(=O)c2c1c(C(=O)OCCN1CCCCC1)c1ccccn21,-46.6% (active)
16,Cn1c2ccccc2c2c3[nH]c(=O)[nH]c(=O)c3c3c4ccccc4n(C)c3c21,73.9% (inactive)
17,CCCCCCCCCCCCCCCC(=O)OCC1OC(n2cnc3c(=S)nc(N)[nH]c32)C(OC(=O)CCCCCCCCCCCCCCC)C1OC(=O)CCCCCCCCCCCCCCC (stereo not given),53.6% (inactive)
18,Cc1ccc(Nc2nc(N)nc(Nc3ccc4ccccc4c3)n2)cc1,77.5% (inactive)
19,Cn1cc(-c2csc(-c3cn(C)c4ncccc34)n2)c2ccccc21,37.6% (inactive)
20,O=C1/C(=C/c2ccccc2)CN(CCC(=O)N2C/C(=C\c3ccccc3)C(=O)/C(=C/c3ccccc3)C2)C/C1=C\c1ccccc1,26.7% (inactive)

row,Compound,growth
1,CCCCCCCCCCCCCCCC[N+]1(CC)CCCC1,-59.5% (active)
2,Brc1cccc(-c2nc(-c3ccc4c(c3)OCCO4)co2)c1,92.1% [25 µM] (inactive)
3,COc1ccc(-c2cc(C(=O)N=Nc3c(O)[nH]c4ccccc34)no2)cc1,107% (inactive)
4,COc1ccc(OCC(=O)Nc2ccc(-c3nc4ccccc4s3)cc2C)cc1,90.4% (inactive)
5,O=[N+]([O-])c1c(F)cccc1Nc1cccc(F)c1,102% (inactive)
6,Cc1ccc(C2CC3c4ccccc4C2C2CCCCN32)cc1 (stereo not given),93.1% (inactive)
7,CC1=NNC(=O)C1C (stereo not given),103% (inactive)
8,O=C1Nc2ccccc2C12CC(c1ccccc1)=NN2 (stereo not given),75.6% (inactive)
9,COc1ccc(CN2C(=O)/C(=C\c3cc(OC)c(OC)c(OC)c3)c3cc(OC)ccc32)cc1,74.1% (inactive)
10,CN(C)CCOc1ccc(-c2nc3ccc(-c4nc5ccc(N6CCN(C)CC6)cc5[nH]4)cc3[nH]2)cc1,99% (inactive)
11,O=C1NC(=O)C(CC(=O)n2c(-c3ccccc3)nc3ccccc32)C(=O)N1,113% (inactive)
12,CN1C2CCC1/C(=C\c1ccc(Cl)cc1)C1=C2[C@@H](c2ccc(Cl)cc2)C(C#N)=C(N)O1 (stereo not given in full),104% (inactive)
13,CSc1ccc(N=C=C(c2ccccc2)c2ccccc2)cc1,100% (inactive)
14,COc1cnc2c(c1)C(=O)c1c-2n(CCCN2CCN(C)CC2)c(=O)c2cc([N+](=O)[O-])ccc12,95.1% (inactive)
15,CC/C=C\C[C@H](F)C/C=C1/C(=O)C=C[C@@H]1C/C=C\CCCC(=O)OC,9.38% (active)
16,C=C1CC2(OC1=O)C(=O)Nc1ccccc12 (stereo not given),90.1% (inactive)
17,COc1cccc(NC(=O)c2sc3nc4c(cc3c2N)CN(Cc2ccccc2)CC4)c1,77.3% (inactive)
18,CCCCCCCCCCCCCCCCCCNC(=O)[C@H]1CSC(c2ccc(OC)c(F)c2)N1 (stereo not given in full),-57.5% (active)
19,COc1ccc(C(=O)/C=C/c2c(Cl)c3c(c(OC)c2Cl)OCC(=O)N3)cc1,41.8% (inactive)
20,C=C1CC[C@@H]2[C@](C)(COC(C)=O)[C@H](OC(C)=O)CC[C@@]2(C)[C@@H]1CC(NCc1ccc(F)cc1)C1=CCOC1=O (stereo not given in full),89.3% (inactive)
